Laboratory results reported in the supplement of paper PMC6555819.

Tests used:
Experiment in all cases: PBM binding z-score (relative to random genomic background probes); higher = stronger binding; sequences stand for … in GC…GCGATTGACAGCGTAGAATGAAGG
[1] = tested on: FXR:RXRa (NR concentration 270 nM, RXRa partner concentration 90 nM)
Method in brief: (§1)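 Binding z-scores take random background probes as their reference. They come from custom Agilent 4×180K protein-binding microarrays incubated 1 h with ligand-free nuclear receptor dimers, with antibodies against each partner (one per run) detecting binding. Scanned fluorescence was regression-normalized.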

[2] = tested on: LXRa:RXRa (NR concentration 270 nM, RXRa partner concentration 90 nM)
Method in brief: as §1

[3] = tested on: LXRa homodimer (NR concentration 270 nM)
Method in brief: as §1

[4] = tested on: LXRb:RXRa (NR concentration 270 nM, RXRa partner concentration 90 nM)
Method in brief: as §1

[5] = tested on: LXRb homodimer (NR concentration 270 nM)
Method in brief: as §1

[6] = tested on: PPARa:RXRa (NR concentration 270 nM, RXRa partner concentration 90 nM)
Method in brief: as §1

[7] = tested on: PPARg:RXRa (NR concentration 180 nM, RXRa partner concentration 90 nM)
Method in brief: as §1

[8] = tested on: PPARg:RXRa 270nM:90nM, anti-RXR (NR concentration 270 nM, RXRa partner concentration 90 nM)
Method in brief: as §1

[9] = tested on: PPARg:RXRa 30nM:10nM, anti-RXR (NR concentration 30 nM, RXRa partner concentration 10 nM)
Method in brief: as §1

[10] = tested on: PPARg:RXRa 90nM:30nM, anti-RXR (NR concentration 90 nM, RXRa partner concentration 30 nM)
Method in brief: as §1

[11] = tested on: PPARg:RXRa DBDmut IVT, anti-RXR (DBD mutation: RXRa K156A/R161A, NR concentration 270 nM, RXRa partner concentration 90 nM)
Method in brief: as §1

[12] = tested on: PPARg:RXRa IVT, anti-PPARg (NR concentration 270 nM, RXRa partner concentration 90 nM)
Method in brief: as §1

[13] = tested on: PPARg DBDmut:RXRa IVT, anti-PPARg (DBD mutation: PPARg1 K132A/R137A, NR concentration 270 nM, RXRa partner concentration 90 nM)
Method in brief: as §1

[14] = tested on: PPARg DBDmut IVT, anti-PPARg (DBD mutation: PPARg1 K132A/R137A, NR concentration 270 nM)
Method in brief: as §1

[15] = tested on: PPARg homodimer (NR concentration 180 nM)
Method in brief: as §1

[16] = tested on: PXR:RXRa (NR concentration 270 nM, RXRa partner concentration 90 nM)
Method in brief: as §1

[17] = tested on: PXR homodimer (NR concentration 270 nM)
Method in brief: as §1

[18] = tested on: RARa:RXR (NR concentration 270 nM, RXRa partner concentration 90 nM)
Method in brief: as §1

[19] = tested on: RARa homodimer (NR concentration 270 nM)
Method in brief: as §1

[20] = tested on: RARb:RXRa (NR concentration 270 nM, RXRa partner concentration 90 nM)
Method in brief: as §1

Sequence | PBM binding z-score [1] | PBM binding z-score [2] | PBM binding z-score [3] | PBM binding z-score [4] | PBM binding z-score [5] | PBM binding z-score [6] | PBM binding z-score [7] | PBM binding z-score [8] | PBM binding z-score [9] | PBM binding z-score [10] | PBM binding z-score [11] | PBM binding z-score [12] | PBM binding z-score [13] | PBM binding z-score [14] | PBM binding z-score [15] | PBM binding z-score [16] | PBM binding z-score [17] | PBM binding z-score [18] | PBM binding z-score [19] | PBM binding z-score [20]
TAGCCAAGGTCATGCGGGCCAGTATAGTGTCGGC | 7.03 | 4.97 | 1.17 | 3.87 | 0.499 | 5.58 | 4.64 | 4.84 | 1.61 | 3.73 | 1.6 | 3.47 | 1.13 | 0.504 | 1.92 | 4.35 | 1.1 | 4.48 | 0.0818 | 5.09
CGTCCAAGGTCATTGCTAGGTCAGTGAAAGCATT | 6.96 | 5.75 | 3.09 | 4.57 | 1.37 | 5.32 | 3.8 | 5.08 | 1.55 | 3.62 | 3.23 | 4.03 | -0.074 | -0.854 | 4.11 | 5.16 | 2.4 | 5.71 | 0.612 | 5.04
TAGCCTAGGTCATGGGGCCAGTATAGTACGCATC | 4.54 | 3.52 | 0.182 | 2.77 | 0.0614 | 4.31 | 3.62 | 3.29 | 0.919 | 2.66 | 1.84 | 3.72 | 0.968 | -0.401 | 3.22 | 2.19 | -0.641 | 3.54 | 0.443 | 3.94
GCTCGAAGGACAAGGTCAGAGCTTTGTCCGTAGA | 1.53 | 1.79 | -0.456 | 0.996 | -0.575 | 2.56 | 0.738 | 1.72 | -0.296 | 0.829 | -0.135 | 0.583 | -0.7 | -0.691 | 0.73 | 1.59 | -0.626 | 2.28 | -0.618 | 3.44
TCTTTTAGTTGAAGGGCAACCGACGAGTCCGTTT | 0.645 | 1.13 | 0.171 | 1 | 1.62 | 1.16 | -0.118 | 2.13 | 3.65 | 2.71 | 2.2 | 0.777 | 2.36 | 1.84 | 0.00638 | 0.764 | 0.475 | 0.383 | 0.199 | 1.65
AGTCAAAGTTCAGGATGAGGTAACGTAAAGCACG | 4.14 | 3.93 | 1.07 | 2.02 | 0.238 | 3.58 | 4.66 | 4.92 | 2.26 | 3.84 | 0.224 | 2.35 | 0.915 | 0.721 | 2.23 | 3.14 | 1.49 | 3.09 | 0.768 | 4.37
GTACCAAGGTGAATAGATCGTTGATGAGTAGGCG | 0.377 | 0.133 | -0.179 | -0.113 | -0.522 | 0.852 | 0.853 | 0.705 | 0.296 | 0.417 | 1.62 | 1.74 | 0.415 | 0.448 | 0.785 | -0.0465 | -0.049 | 0.221 | 0.712 | 1.13
TCGAGTAGGGTAGTCGGGGCATTCAGCCAACATA | -0.261 | -0.324 | -0.232 | 0.0407 | -0.844 | 0.109 | -0.307 | 0.468 | 0.525 | 0.442 | 1.33 | 0.997 | -1.17 | -0.743 | 0.299 | -0.12 | -0.394 | -0.233 | -0.527 | 0.0213
CTCGAAAGGTCGTGCTCAGGTGAGAATACCAAAC | 5.2 | 3.74 | 0.081 | 3.51 | 0.321 | 4.86 | 2.81 | 3.77 | 1.19 | 2.44 | 0.69 | 1.89 | 0.151 | 0.41 | 2.63 | 3.35 | 0.0262 | 4.6 | 0.317 | 3.93
CGTCCAAGGTCAGCATGTCAGTGAAAGCGACGTG | 5.06 | 3.16 | -0.309 | 2.27 | -0.251 | 4.07 | 2.43 | 3.09 | 0.443 | 1.45 | 2.52 | 2.35 | -0.0905 | -0.674 | 2.58 | 2.41 | 0.102 | 3.01 | 0.765 | 4.93
GTACAAAGGTGAATAGGTCGTTGATGAGTAGGCG | 2.27 | 2.19 | 0.326 | 1.78 | -0.0357 | 4.09 | 4.55 | 4.78 | 2.17 | 4.03 | 2.92 | 4.14 | 1.72 | 0.526 | 2.64 | 2.15 | 0.501 | 3.42 | 1.23 | 3.49
ATCTCTAGGTAAAAGTTGAGTGAATCCCGAGGAT | 0.0929 | 0.162 | 0.126 | -0.0605 | 0.531 | 2.84 | 4.94 | 6.21 | 5.21 | 6.22 | 2.05 | 2.5 | 1.01 | 1.53 | 0.688 | 0.0685 | 0.147 | 0.3 | 0.494 | 0.471
TGATATAGGTAAAAGGTGAAAGTCGGTGTGGTAA | 1.72 | 1.59 | 0.194 | 1.96 | 0.256 | 5.88 | 9.54 | 8.88 | 8.67 | 9.7 | 5.38 | 5.55 | 1.59 | 1.77 | 1.8 | 1.68 | 0.555 | 2.78 | 1.18 | 2.05
ACTAGTTGGTCAGCTGAGGGCACACACAATTCGG | 0.819 | 0.0659 | 0.172 | 0.183 | -0.0227 | 0.606 | 0.887 | 0.572 | 0.27 | 0.385 | 0.794 | 1.19 | -0.0581 | 0.654 | 0.538 | 2.26 | 0.211 | 1.13 | -0.0752 | 1.73
